An excerpt weighted towards active compounds, which were near 7.9% of everything screened.
HCV inhibitor = HCV inhibition; 3.4% of 340,000 active; Potency, µM (top dose mostly 41.8 µM), for inactives: top-dose activity change, negative = inhibition, usual class: inhibitors; Huh7.5.1 HCVcc-Cre infection, luciferase reporter, 44 h; active = well fitted inhibition curve with a large enough effect; inconclusive = small, poorly fitted or top-dose-only effect, or another doubt; inactive = no such curve, though single readings can be large or run the other way; also: potency is read from the fitted curve at half-maximal effect
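Cells (1,000/well) were plated 4 h before compound, then infected with HCVcc-Cre virus (~0.5 moi). After 44 h further culture, infection was read as luciferase luminescence following a 15 min substrate incubation at room temperature.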
Lassa entry inh = Lassa virus entry inhibition. Potency, µM (highest dose often 37.9 µM), for inactives: top-dose activity change, negative = inhibition, actives largely listed as inhibitors. 1.2% of 300,000 active. AID 540256. Lassa virus pseudotype entry inhibition, cell reporter; calls by dose curve; tested in HEK293 cells; also: potency is read from the fitted curve at half-maximal effect; nearly all actives have a fitted effect of over 50% in size
FMDV inh = antivirals against foot and mouth disease virus; FMDV antiviral cell-based qHTS; Potency, µM (highest dose often 57.9 µM), inactives show at the highest dose activity change, negative = inhibition, actives largely listed as inhibitors; 1.2% of 410,000 active; AID 1159524; calls by dose curve; tested in HEK293T cells; also: read-out not given here; potency is read from the fitted curve at half-maximal effect; nearly all actives have a fitted effect of over 45% in size
MARV entry inh = inhibitors of Marburg virus binding or cell entry; Marburg virus pseudotyped entry inhibition, cell reporter; Potency, µM (doses to about 37.8 µM), without a hit: top-dose activity change, negative = inhibition, most hits filed as inhibitors; 1.8% of 300,000 active; AID 540276; calls by dose curve; tested in HEK293 cells; also: potency is read from the fitted curve at half-maximal effect
HCMV inh = inhibitors of human cytomegalovirus; HFF cells, HCMV-luciferase reporter, 72 h; hits give low values; activity change, negative = inhibition, % at 57.5 µM; 4.5% of 410,000 active; AID 1259415; in the data active = activity change below about -60%; inconclusive = no clear call, values can overlap the other calls; inactive = above about -39%
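Human foreskin fibroblasts infected with luciferase-reporter HCMV at MOI 1 PFU/cell, compounds at two doses. Luciferase measured 72 h post infection; normalized to buffer-only basal and Salinomycin (10uM) controls.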
An asterisk follows results filed as active; ! = not active in a repeat; [ ] = remark or other dose. % is scaled to controls: 0 for no effect and ±100 for the full control effect.

CCCN(CCC)CCCNC(=O)C1CCN(c2nc3ccc(CC)cc3s2)CC1 was read as Lassa entry inh 8%[46.1 µM], FMDV inh 13%, MARV entry inh 27%[46.1 µM] and HCMV inh -101*.
O=C(c1ccco1)N1CCN(Cc2nc3cc(Cl)ccc3c(=O)[nH]2)CC1 was read as HCV inhibitor 6%, Lassa entry inh -2%, FMDV inh -11%, MARV entry inh 9% and HCMV inh 22.
CC(=O)NS(=O)(=O)c1ccc(NC(=O)COc2ccc(C(=O)c3ccccc3)cc2)cc1 was read as HCV inhibitor 0%, Lassa entry inh 5%, FMDV inh -20%, MARV entry inh -3% and HCMV inh -1.
For O=c1c2cc(NC(=S)NC3CCCC3)ccc2nc2n1CCCCC2 the results were HCV inhibitor inconclusive, Lassa entry inh inconclusive, FMDV inh 10%, MARV entry inh inconclusive and HCMV inh inconclusive.
COCCNS(=O)(=O)c1ccc(-c2ccc(C)cc2)cc1 was read as HCV inhibitor inconclusive, Lassa entry inh inconclusive, FMDV inh 4%, MARV entry inh -1% and HCMV inh -64*.
COc1cc(OC)c(OC)cc1CN1CCN(Cc2ccc(SC)cc2)CC1 was read as HCV inhibitor inconclusive, Lassa entry inh inconclusive, FMDV inh -26%, MARV entry inh 7.3µM* and HCMV inh -36.
`N#Cc1cccc(-c2cc(NCc3cccnc3)ncn2)c1` gave FMDV inh 12%.
`CCCC(=O)Nc1ccc(Cl)c(NC(=O)c2cccc(OC)c2)c1` gave HCV inhibitor inconclusive, Lassa entry inh inconclusive, FMDV inh -5%, MARV entry inh 0%[46.1 µM] and HCMV inh -79*.
`CCn1c(=O)c([N+](=O)[O-])c(N2CCN(Cc3ccc4c(c3)OCO4)CC2)c2ccccc21` gave HCV inhibitor 11µM*, Lassa entry inh inconclusive, FMDV inh 32µM*, MARV entry inh inconclusive and HCMV inh -64*.
For CCCc1nc2ccc(C)cn2c1Cc1ccc(C)cc1 the results were FMDV inh 0% and HCMV inh 22.
Screening O=S(=O)(Nc1cccc(-c2ccc(N3CCCCC3)nn2)c1)c1cccc(F)c1 returned Lassa entry inh inconclusive, FMDV inh 5% and HCMV inh 36.
For O=C(NCc1ccccc1)C1Cc2c(-c3ccc4c(c3)OCO4)ccnc2O1 (stereo not drawn) the results were FMDV inh -1% and HCMV inh -67*.
`NC(=O)c1ccsc1NC(=O)CCc1ccccc1` gave HCV inhibitor -5%, FMDV inh 42% and HCMV inh 5.
Screening CN(C)c1nc(-c2ccccc2)nc(-c2ccc(Cl)cc2)c1C#N returned HCV inhibitor 14%, Lassa entry inh 18%, FMDV inh -17%, MARV entry inh 0% and HCMV inh -25.
COc1ccc(-c2noc(-c3ccccc3C(=O)NCc3ccco3)n2)cc1OC was read as HCV inhibitor 5.6µM*, Lassa entry inh -8%, FMDV inh 1%, MARV entry inh inconclusive and HCMV inh 45.
CC(C)CC1Nc2ncnc(N3CCN(c4ccccc4)CC3)c2N(Cc2ccc(Br)cc2)C1=O (stereo not drawn) was read as HCV inhibitor inconclusive, FMDV inh -12% and HCMV inh 16.
`CCCCOCCCNC(=O)C[C@@H]1C[C@@]2(C(=O)OCC)CCC=C2N(Cc2cccc3ccccc23)C1=O` gave FMDV inh -17% and HCMV inh -18.
For N#Cc1c(N)nc(Sc2ccc(Cl)cc2)c(C#N)c1-c1ccccc1Cl the results were HCV inhibitor 11µM*, Lassa entry inh inconclusive, FMDV inh 28µM*, MARV entry inh inconclusive and HCMV inh -78*.

Screening results from PubChem.
